# In the supplement of paper PMC6555819:
# Tested on: VDR:RXRa (NR concentration 270 nM, RXRa partner concentration 90 nM)
# Experiment: PBM binding z-score (relative to random genomic background probes); higher = stronger binding; sequences stand for … in GC…GCGATTGACAGCGTAGAATGAAGG
# Method: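 Protein-binding microarray (Agilent 4x180K custom design, double-stranded 60-nt probes: 5' GC cap, 34-nt variable region, 24-nt constant primer region; full probe sequence given). Purified or IVT nuclear receptor:RXRα heterodimers (3:1 NR:RXRα, mostly 270:90 nM) or homodimers were incubated for 1 h in PBS with 2% milk and no ligand, then detected with Alexa488 antibodies. Fluorescence from o1-orientation probes (~5 replicates averaged) was converted to z-scores against 500 random hg19 background probes. Variable regions are seed direct-repeat (DR0–DR5) sites, all their single-nucleotide variants and half-site ablations.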
row,Sequence,PBM binding z-score
1,GGAACGTGGGCAAAGTTGATAGCATCTGTCGACG,-0.399
2,TGAATGAGGTTAAACATCAGGGAACGTGGCGTCG,1.87
3,AGTCAAAGTTCCGGACGAGGTAACGTAAAGCACG,-0.357
4,CGTACGAGGGCATGAGTTGATAGCAAATGCCGAT,1.36
5,CCTACTGGGCCATCAGGTCATGGATATCAACGTT,1.54
6,TCTTGTAGATCAAGCAGGTGAAGAAAGCCTGAGT,0.0815
7,CCGAGTAGGTTATGGGGCGTTCAGGCAACGGTGA,0.0035
8,CCTTACGGGTCACTCCAGGTTATAGCCTCGGAGT,4.09
9,CGTGCTAGGTCAATGGTCAGCTAAAGCAGCTCGC,0.97
10,TAATATAGGTAATACAGGTGAAAGTCGGCATCTA,0.659
11,AGAACGAGGGCACTGAGTTGATAGCACGGGTGGC,4.52
12,ATCTCTAGGTAAAGATAGTTAAGTGAATGCAAAT,0.487
13,TCATATAGGTAAAAGGTGAAAGTCGGTGTGGTAA,1.82
14,GGAACGAGGGAAAAGTTGATAGCATCTGTCGACG,-0.649
15,CAAACTAGGTCAAAGGTCATAGTCGAGCCAACCA,6.71
16,TCATATAGGTAATACAGGGGAAAGTCGGCATCTA,1.06
17,AGTCAAAGTTCACTAGGTAATGTAAGATTCAGCT,3.84
18,CCTGCTAGATCAATGGTCAGCTAAAGCAGCTCGC,-0.615
19,CCAGACAGGTGAAAGGTAACCCAGTCTGGTACGC,0.645
20,CAAACTCGGTCACAGAGGTCAAAGTCCGTGCGTA,7.57

row,Sequence,PBM binding z-score
1,CGAACGAGGGCATCAGTTGATAGCAAATGCCGAT,0.559
2,TCTATTAGTTGATTAGGGCAACGGAAACAGCGGA,0.621
3,TAGCCTAGGTCATGCGGGCCAGTCTAGTGTCGGC,2.82
4,GATACAGGGTCAAGGCCGGAGTACGCGTATTGAT,4.38
5,TCTTGTAGATCAAAGGCTAAGAAAGCCGAAGCCT,-0.203
6,CGTCCAAGGTCAATGCTAGGTCAGAGAAAGCATT,4.76
7,CGAACTTGGTCAAGGACAGTGAATCTCCGCACGC,-0.245
8,ATCTGTAGGTTAAGGGTCATTCAGGTTGGTTCGC,5.77
9,GCTCGTTGGTCAGTAAAAGGTCACACACCGGTCG,4.26
10,TGATATAGGTAATACAGGTGAAAGTCGGCATCTA,0.523
11,TCTGTTAGTTGAAGGGCAACCGACGAGTCCGTTT,0.902
12,CGAACTAGGTCAGAACTGGACAGTGAAGGATGAT,0.181
13,CCTAGCAAGCCAATCTGGGTCACTCAAGGCTTGA,0.396
14,ATCTCTAGGTGAGACTCAGTTCAGTGAAGAACGC,0.863
15,CAAACTAGGTCAAAGGTCGAAGTCGAGCCAACCA,5.03
16,CCTGCTAGGTCAGGGTCAGCTAATCTACAGTATG,2.86
17,TAGCCTAGGTCATACGGGCCAGTATAGTGTCGGC,3.08
18,AGTCAAAGTTCAGGACGAGGTAACCTAAAGCACG,2.94
19,ATCTCAAGGTAAGACTCAGTTCAGTGAAGAACGC,1.27
20,ATCGAAAGGTCGCGGTGAGTATAGAGAAAGGGAA,3.74
